In PubChem BioAssay (EPA / NIEHS):
“And” between values parts separate entries of the source, which are not always exact repeats. Identical values can stand only once. More than one record can exist for a structure, and the calls need not agree. The source made the active and inactive calls. Rule for the calls: active = hit-call score of the fitted dose curve at least 0.9, where 1 is the maximum; inactive = score below 0.9.

What was measured:
[1] = read-out: Low-density lipoprotein receptor (LDLR), LDLR (gene 3949); assay: BSK_CASM3C_LDLR: BioMAP Diversity Plus: CASM3C Assay for Low-density lipoprotein receptor (LDLR) Biomarker Activity (AID 2283045); conditions: primary human coronary artery smooth muscle cells; actives raise or lower the signal;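 note: LDLR protein level on the cell surface quantified by ELISA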
[2] = read-out: Monocyte Chemoattractant Protein-1 (MCP1), CCL2 (gene 6347); assay: BSK_CASM3C_MCP1: BioMAP Diversity Plus: CASM3C Assay for Monocyte Chemoattractant Protein-1 (MCP1) Biomarker Activity (AID 2283046); conditions: primary human coronary artery smooth muscle cells; actives raise or lower the signal;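 note: MCP-1 level quantified by ELISA 24 h after dosing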
[3] = BSK_CASM3C_Proliferation: Cell Proliferation Assessment in the BioMAP Diversity Plus: CASM3C Assay (AID 2283047); conditions: primary human coronary artery smooth muscle cells;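 note: sulforhodamine B total protein stain as relative cell number at 560 nm; sub-confluent cells exposed 48 h before staining; fitted both ways against DMSO so gain or loss of cell number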
[4] = read-out: Monokine induced gamma interferon (MIG), CXCL9 (gene 4283); assay: BSK_CASM3C_MIG: BioMAP Diversity Plus: CASM3C Assay for Monokine induced gamma interferon (MIG) Biomarker Activity (AID 2283048); conditions: primary human coronary artery smooth muscle cells; actives raise or lower the signal;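 note: MIG protein level measured by ELISA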
[5] = read-out: serum amyloid A (SAA), SAA1 (gene 6288); assay: BSK_CASM3C_SAA: BioMAP Diversity Plus: CASM3C Assay for serum amyloid A (SAA) Biomarker Activity (AID 2283049); conditions: primary human coronary artery smooth muscle cells; actives raise or lower the signal;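 note: SAA protein level quantified by ELISA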
[6] = BSK_CASM3C_SRB: Viability Assessment in the BioMAP Diversity Plus: CASM3C Assay (AID 2283050); conditions: primary human coronary artery smooth muscle cells;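 note: total protein by SRB staining as cytotoxicity measure in parallel cultures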
[7] = read-out: Thrombomodulin, THBD (gene 7056); assay: BSK_CASM3C_Thrombomodulin: BioMAP Diversity Plus: CASM3C Assay for Thrombomodulin Biomarker Activity (AID 2283051); conditions: primary human coronary artery smooth muscle cells; actives raise or lower the signal;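 note: thrombomodulin protein level measured by ELISA 24 h after dosing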
[8] = read-out: Tissue Factor, F3 (gene 2152); assay: BSK_CASM3C_TissueFactor: BioMAP Diversity Plus: CASM3C Assay for Tissue Factor Biomarker Activity (AID 2283052); conditions: primary human coronary artery smooth muscle cells; actives raise or lower the signal;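 note: cell surface tissue factor protein level read by ELISA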
[9] = read-out: Interferon-gamma inducible Protein 10 (IP10), CXCL10 (gene 3627); assay: BSK_hDFCGF_IP10: BioMAP Diversity Plus: hDFCGF Assay for Interferon-gamma inducible Protein 10 (IP10) Biomarker Activity (AID 2283053); conditions: primary human foreskin fibroblasts; actives raise or lower the signal
Summary of the method: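 Human foreskin fibroblast primary cells (hDFCGF system) were dosed with chemical and assayed at 24 h; IP-10 measured by ELISA. Activity fitted bidirectionally relative to DMSO negative control as baseline.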

[10] = read-out: Urokinase-type plasminogen activator receptor (uPAR), PLAUR (gene 5329); assay: BSK_CASM3C_uPAR: BioMAP Diversity Plus: CASM3C Assay for Urokinase-type plasminogen activator receptor (uPAR) Biomarker Activity (AID 2283054); conditions: primary human coronary artery smooth muscle cells; actives raise or lower the signal;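 note: cell-surface uPAR protein level quantified by ELISA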
[11] = read-out: Vascular cell adhesion molecule 1 (VCAM1), VCAM1 (gene 7412); assay: BSK_CASM3C_VCAM1: BioMAP Diversity Plus: CASM3C Assay for Vascular cell adhesion molecule 1 (VCAM1) Biomarker Activity (AID 2283055); conditions: primary human coronary artery smooth muscle cells; actives raise or lower the signal;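 note: VCAM-1 protein level quantified by ELISA on the cells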
[12] = read-out: Collagen III, COL3A1 (gene 1281); assay: BSK_hDFCGF_CollagenIII: BioMAP Diversity Plus: hDFCGF Assay for Collagen III Biomarker Activity (AID 2283056); conditions: primary human foreskin fibroblasts; actives raise or lower the signal
Summary of the method: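 Human foreskin primary fibroblasts were exposed to test chemicals for 24 h, after which collagen III was quantified by ELISA. Activity was fitted bidirectionally against DMSO as negative control and baseline.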

[13] = read-out: Epidermal growth factor receptor (EGFR), EGFR (gene 1956); assay: BSK_hDFCGF_EGFR: BioMAP Diversity Plus: hDFCGF Assay for Epidermal growth factor receptor (EGFR) Biomarker Activity (AID 2283057); conditions: primary human foreskin fibroblasts; actives raise or lower the signal
Summary of the method: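 Primary human foreskin fibroblasts were exposed to compound for 24 h, after which cell-surface EGFR was quantified by ELISA. Activity was fitted bidirectionally against the DMSO negative control as baseline.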

[14] = read-out: Interleukin-8 (IL8), CXCL8 (gene 3576); assay: BSK_hDFCGF_IL8: BioMAP Diversity Plus: hDFCGF Assay for Interleukin-8 (IL8) Biomarker Activity (AID 2283058); conditions: primary human foreskin fibroblasts; actives raise or lower the signal
Summary of the method: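 hDFCGF human dermal fibroblasts; 24 h chemical exposure; IL-8 by ELISA; bidirectional curve fit vs DMSO baseline; gain or loss of signal scored.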

[15] = BSK_hDFCGF_Proliferation: Cell Proliferation Assessment in the BioMAP Diversity Plus: hDFCGF Assay (AID 2283059); conditions: primary human foreskin fibroblasts;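 note: curves fitted for both rise and fall of signal versus DMSO baseline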
Summary of the method: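 This proliferation readout used SRB total-protein staining of human foreskin fibroblasts […], normalized to DMSO with bidirectional curve fitting.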

[16] = read-out: Macrophage colony-stimulating factor (MCSF), CSF1 (gene 1435); assay: BSK_hDFCGF_MCSF: BioMAP Diversity Plus: hDFCGF Assay for Macrophage colony-stimulating factor (MCSF) Biomarker Activity (AID 2283060); conditions: primary human foreskin fibroblasts; actives raise or lower the signal
Summary of the method: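 Human foreskin primary fibroblasts were treated with test chemical for 24 h, and M-CSF was then measured by ELISA. Data were fitted bidirectionally against DMSO as the negative control and activity baseline.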

[17] = BSK_hDFCGF_SRB: Viability Assessment in the BioMAP Diversity Plus: hDFCGF Assay (AID 2283061); conditions: primary human foreskin fibroblasts;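 note: cells exposed to compound for 24 h before the read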
Summary of the method: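 Human foreskin primary fibroblasts were treated with compound and assessed 24 h after dosing. Total protein was measured by sulforhodamine B staining (0.1% SRB after 10% TCA fixation, 560 nm read) as a cytotoxicity marker, with bidirectional fitting against DMSO baseline.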

[18] = read-out: TIMP metallopeptidase inhibitor 1 (TIMP1), TIMP1 (gene 7076); assay: BSK_hDFCGF_TIMP1: BioMAP Diversity Plus: hDFCGF Assay for TIMP metallopeptidase inhibitor 1 (TIMP1) Biomarker Activity (AID 2283062); conditions: primary human foreskin fibroblasts; actives raise or lower the signal
Summary of the method: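 Primary human foreskin fibroblasts in the hDFCGF system were dosed with compound for 24 h, then TIMP-1 was measured by ELISA. Activity was fitted bidirectionally relative to DMSO control; parallel SRB staining assessed cytotoxicity.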

[19] = read-out: Monokine induced gamma interferon (MIG), CXCL9 (gene 4283); assay: BSK_hDFCGF_MIG: BioMAP Diversity Plus: hDFCGF Assay for Monokine induced gamma interferon (MIG) Biomarker Activity (AID 2283063); conditions: primary human foreskin fibroblasts; actives raise or lower the signal
Summary of the method: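 ELISA read-out of MIG from primary human dermal fibroblasts 24 h post-dosing. Gain or loss of signal fitted bidirectionally, DMSO as baseline.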

[20] = read-out: Matrix Metallopeptidase 1 (MMP1), MMP1 (gene 4312); assay: BSK_hDFCGF_MMP1: BioMAP Diversity Plus: hDFCGF Assay for Matrix Metallopeptidase 1 (MMP1) Biomarker Activity (AID 2283064); conditions: primary human foreskin fibroblasts; actives raise or lower the signal
Summary of the method: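 Primary human foreskin fibroblasts in the hDFCGF system were dosed with test chemical, and MMP1 was measured by ELISA 24 h later. Values come from bidirectional curve fitting against the DMSO baseline.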

Measured: AC50

COc1cc(-c2ccc(N)c(OC)c2)ccc1N
active: [3] 15 µM | [15] 13.2 µM and 4.28 µM | [16] 9.49 µM | [20] 20 µM
inactive: [1] | [2] | [3] | [4] | [5] | [6] | [7] | [8] | [9] | [10] | [11] | [12] | [13] | [14] | [16] | [17] | [18] | [19] | [20]

O=C(O)C(F)(F)C(F)(F)C(F)(F)C(F)(F)C(F)(F)C(F)(F)C(F)(F)C(F)(F)C(F)(F)C(F)(F)F
active: [7] 0.141 µM | [9] 6.56 µM and 4.76 µM and 4.7 µM | [12] 17.1 µM and 5.73 µM and 3.66 µM | [13] 835 nM and 906 nM | [14] 13.1 µM and 6.18 µM and 6.3 µM | [15] 4.01 µM and 2.28 µM and 2.17 µM | [16] 10.8 µM and 5.03 µM and 4.97 µM | [17] 9.04 µM and 5.23 µM and 5.22 µM | [18] 9.33 µM and 5.14 µM and 5.31 µM | [19] 11.5 µM and 4.94 µM and 5.08 µM | [20] 6.98 µM and 5.59 µM and 6.54 µM
inactive: [1] | [2] | [3] | [4] | [5] | [6] | [7] | [8] | [10] | [11] | [13]

ClC1=C(Cl)[C@]2(Cl)[C@H]3[C@H]([C@H]4C=C[C@H]3C4)[C@@]1(Cl)C2(Cl)Cl
active: [3] 8.26 µM | [8] 0.266 µM | [12] 4.4 µM | [15] 8.76 µM | [16] 0.492 µM
inactive: all other assays above

CC(C)c1ccc(CO)cc1
inactive: all assays above

CCOP(=S)(OCC)Oc1ccc(S(C)=O)cc1 (stereo not given)
inactive: all assays above
